“And” between values parts separate entries of the source, which are not always exact repeats. Equal values may be shown once. Records with an inconclusive call do not appear. The source made the active and inactive calls. Calls follow the shape of the dose curve; as a rule, active = well fitted curve in the direction sought with a large enough effect; inconclusive = small, poorly fitted or top-dose-only effect, or another doubt; inactive = no such curve, though single readings can be large; an effect the other way counts as inactive or inconclusive.
Columns and labels:
[1] = Quantitative highthroughput screen to assess conditional lethalithy of NOMO1 cells grown in RPMI1640 with untreated serum (RPMI+s) (AID 1963876); also: nearly all actives have a fitted effect of over 35% in size;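 as to viability: 100% = DMSO wells and 0% = empty wells without cells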
Outline: (§1)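 Each medium arm—HPLM with 10% dialyzed FBS, or RPMI1640 with 5 mM glucose and 10% untreated or dialyzed FBS—was screened against an 11-point, 3-fold compound titration for 48 h at 37 °C, with CellTiter-Glo luminescence as endpoint.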

[2] = Quantitative highthroughput screen to assess conditional lethalithy of P12 Ichikawa cells grown in Human Plasma-Like Medium with dialyzed fetal bovine serum (HPLM+ds) (AID 1963879); conditions: Potency: viability; also: nearly all actives have a fitted effect of over 35% in size; as to viability: series mostly up to about 46 µM
Outline: as §1

[3] = Quantitative highthroughput screen to assess conditional lethalithy of P12 Ichikawa cells grown in RPMI1640 with dialyzed fetal bovine serum (RPMI+ds) (AID 1963880); conditions: Potency: P12-Ichikawa viability; also: nearly all actives have a fitted effect of over 35% in size;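 as to viability: 100% = DMSO wells and 0% = empty wells on each plate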
Outline: as §1

[4] = Quantitative highthroughput screen to assess conditional lethalithy of P12 Ichikawa cells grown in RPMI1640 with untreated serum (RPMI+s) (AID 1963881); conditions: Potency: viability; also: nearly all actives have a fitted effect of over 35% in size;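 as to viability: series mostly up to about 46 µM; 100% = DMSO wells and 0% = empty wells without cells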
Outline: as §1

[5] = Quantitative highthroughput screen to assess conditional lethalithy of SEM cells grown in RPMI1640 with unreated serum (RPMI+s) (AID 1963883); also: nearly all actives have a fitted effect of over 35% in size;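 as to viability: 100% = DMSO wells and 0% = empty wells without cells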
Outline: as §1

[6] = Quantitative highthroughput screen to assess conditional lethalithy of NOMO1 cells grown in Human Plasma-Like Medium with dialyzed fetal bovine serum (HPLM+ds) (AID 1963878); also: nearly all actives have a fitted effect of over 35% in size;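 as to viability: 100% = DMSO wells and 0% = empty wells on each plate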
Outline: as §1

[7] = Cellular viability qHTS for adrenocortical cancer (ACC) cell line NCI-H295R (AID 1963990); also: nearly all actives have a fitted effect of over 60% in size
Outline: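 IC50 and maximal efficacy derive from four-parameter logistic modelling of titration curves, with reads scaled between DMSO-only wells (0%) and doxorubicin hydrochloride (100% inhibition). Compounds spanned up to 46 uM over 48 h.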

[8] = Quantitative highthroughput screen to assess conditional lethalithy of SEM cells grown in Human Plasma-Like Medium with dialyzed fetal bovine serum (HPLM+ds) (AID 1963882); also: nearly all actives have a fitted effect of over 35% in size; as to viability: series mostly up to about 46 µM
Outline: as §1

[9] = Quantitative highthroughput screen to assess conditional lethalithy of SEM cells grown in RPMI1640 with dialyzed fetal bovine serum (RPMI+ds) (AID 1963884); also: nearly all actives have a fitted effect of over 35% in size;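 as to viability: series mostly up to about 46 µM; 100% = DMSO control wells and 0% = empty wells without cells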
Outline: as §1

[10] = Cellular viability qHTS for adrenocortical cancer (ACC) cell line SW-13 (AID 1963989); conditions: SW-13 ACC cells viability, CellTiter-Glo, 48 h; activity (max response): hits give low values; also: nearly all actives have a fitted effect of over 65% in size;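 as to activity (max response): cells grown in serum-free medium with ITS supplement; % is scaled to controls: 0 for no effect and ±100 for the full control effect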
Outline: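 Luminescent ATP read-out (CellTiter-Glo, 20 min at room temperature) measured metabolically competent SW-13 cells after 48 h compound treatment. Final concentrations spanned up to 46 uM; bortezomib served as positive control.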
Potency is read from the fitted curve at half-maximal effect.

CC(=O)C1=C(O)C=C2Oc3c(C(C)=O)c(O)c(C)c(O)c3C2(C)C1=O (stereo unspecified)
active: Potency [1] 296 nM | Potency [2] 1480 nM | Potency [3] 2960 nM | Potency [4] 1320 nM
inactive: Potency [5]

O=c1oc2cc(O)ccc2s1
inactive: Potency [1] | Potency [6] | Potency [2] | Potency [3] | Potency [4] | Potency [7]

O=C(O)CCC1CCC(c2cc(F)ccc2F)(S(=O)(=O)c2ccc(Cl)cc2)CC1 (stereo unspecified)
inactive: Potency [8] | Potency [9] | activity (max response) [10] -1.6% | Potency [7]
active: Potency [1] 1480 nM | Potency [2] 8330 nM | Potency [3] 14800 nM | Potency [4] 9350 nM

Cc1ccc(O)c(C(CCN(C(C)C)C(C)C)c2ccccc2)c1 (stereo unspecified)
inactive: Potency [1] | Potency [2] | Potency [3] | Potency [4] | Potency [8] | Potency [5] | Potency [9] | activity (max response) [10] 1.99% | Potency [7]

Cn1c2cc(S(C)=O)sc2c2cnn(Cc3cccc(N)c3)c(=O)c21 (stereo unspecified)
inactive: Potency [1] | Potency [6] | Potency [7]

CC(N[C@H]1CCCC[C@H]1NC(=O)c1ccc(Cl)cc1)c1cccc2ccccc12 (stereo partly specified)
active: Potency [1] 8330 nM | Potency [6] 5260 nM | Potency [10] 25100 nM | Potency [7] 7080 nM
inactive: Potency [8] | Potency [5] | Potency [9]

COC(=O)[C@H](c1ccccc1Cl)N1CCc2sccc2C1
inactive: Potency [8] | Potency [5] | Potency [9] | activity (max response) [10] -22.7% | Potency [7]
active: Potency [1] 1050 nM | Potency [2] 8330 nM | Potency [3] 11800 nM | Potency [4] 9350 nM

COc1cc(C(C)=O)ccc1OCCCN1CCC(c2noc3cc(F)ccc23)CC1
inactive: Potency [1] | Potency [2] | Potency [3] | Potency [4] | Potency [8] | Potency [5] | Potency [9] | Potency [7]

CC[C@@H]1C(=O)N(C)c2cnc(Nc3ccc(C(=O)NC4CCN(C)CC4)cc3OC)nc2N1C1CCCC1
active: Potency [1] 66.2 nM | Potency [2] 26.4 nM | Potency [3] 33.2 nM | Potency [4] 33.2 nM | Potency [8] 37.2 nM | Potency [5] 46.9 nM | Potency [9] 46.9 nM | Potency [10] 35.5 nM

NC1=N[C@@]2(c3cc(NC(=O)c4ccc(F)cn4)ccc3F)COC[C@@H]2CS1
inactive: Potency [9]
active: Potency [1] 372 nM | Potency [2] 1870 nM | Potency [3] 3320 nM | Potency [4] 1660 nM

CCCCCCCCCCCC1=C(O)C(=O)C=C(O)C1=O
inactive: Potency [8] | Potency [5] | activity (max response) [10] -2.06% | Potency [7]
active: Potency [1] 332 nM | Potency [2] 2090 nM | Potency [3] 3320 nM | Potency [4] 2090 nM

OCCN1C[C@H](O)[C@@H](O)[C@H](O)[C@@H]1CO
active: Potency [1] 105 nM | Potency [2] 2640 nM | Potency [3] 2960 nM | Potency [4] 2640 nM
inactive: Potency [8] | Potency [5] | Potency [9]

CC1(C)O[C@H]2C[C@@H]3[C@H]4CCC5=CC(=O)C=C[C@]5(C)[C@@]4(F)[C@@H](O)C[C@]3(C)[C@]2(C(=O)CO)O1
active: Potency [1] 9350 nM | Potency [2] 1480 nM | Potency [3] 264 nM | Potency [4] 743 nM

CO[C@@H](C(=O)N1Cc2[nH]nc(NC(=O)c3ccc(N4CCN(C)CC4)cc3)c2C1)c1ccccc1
active: Potency [1] 148 nM | Potency [6] 46.9 nM | Potency [5] 74.3 nM | Potency [9] 83.3 nM

CC(=O)Oc1cc2c(s1)CCN(C(C(=O)C1CC1)c1ccccc1F)C2 (stereo unspecified)
active: Potency [1] 14800 nM | Potency [6] 4690 nM
inactive: activity (max response) [10] -22.6% and -6.86% | Potency [7]

C=CCNc1c(O)cc2c(O)c1C[C@@H](C)C[C@H](OC)[C@@H](O)[C@@H](C)C=C(C)[C@H](OC(N)=O)[C@@H](OC)C=CC=C(C)C(=O)N2
active: Potency [1] 10500 nM | Potency [6] 13200 nM | Potency [8] 1660 nM | Potency [5] 833 nM | Potency [9] 833 nM

CN[C@@H](C)C(=O)N[C@H]1CCCC[C@H]2CC[C@@H](C(=O)N[C@@H](c3ccccc3)c3cn(CCCCc4ccc(CCCCn5cc([C@@H](NC(=O)[C@@H]6CC[C@@H]7CCCC[C@H](NC(=O)[C@H](C)NC)C(=O)N76)c6ccccc6)nn5)cc4)nn3)N2C1=O
inactive: Potency [1] | Potency [2] | Potency [3] | Potency [4] | Potency [8] | activity (max response) [10] -2.95% | Potency [7]

CC[C@]12C=CCN3CC[C@@]4(c5cc([C@@]6(C(=O)OC)C[C@H]7C[C@@H](C(C)(F)F)CN(Cc8c6[nH]c6ccccc86)C7)c(OC)cc5N(C)[C@H]4[C@@](O)(C(=O)OC)[C@H]1OC(C)=O)[C@@H]32
active: Potency [1] 33.2 nM | Potency [2] 37.2 nM | Potency [3] 74.3 nM | Potency [4] 26.4 nM | Potency [8] 29.6 nM | Potency [5] 18.7 nM | Potency [9] 33.2 nM

CC(=O)O[C@]1(C(C)=O)CC[C@H]2[C@@H]3C=C(Cl)C4=CC(=O)[C@@H]5C[C@H]5[C@]4(C)[C@@H]3CC[C@@]21C
active: Potency [1] 590 nM | Potency [2] 2960 nM | Potency [3] 2350 nM | Potency [4] 2960 nM
inactive: Potency [8] | Potency [5] | Potency [9]
